Results on 36 molecules are retold here after PubChem BioAssay (Tox21).

Values joined by “and” are separate entries in the source; they are usually repeats but may differ in a detail not shown here. Identical values can stand only once. Results filed as inconclusive are left out. Entries that show only a call come without a potency. The source holds several records for some structures; these can differ, active in one and inactive in another. Active and inactive are the calls of the source. The call rests on the fitted dose curve; in most records, active means well fitted inhibition curve with a large enough effect in the repeat runs; inconclusive means weak or mixed curves; inactive means no such curve, though single readings can be large or run the other way. Starred links: 1 amine or outer side, 2 acyl side, 3 side chain; linkers in the order of their positions; H or OH if unused. Positions of bridges follow the written chain, without caps; N, C: chain ends. Non-standard residues stand in square brackets, D forms with d. Residues, ends and D or L forms follow the SMILES beside them. Chains are numbered I, II in the order given. Actinocin(9to1) = Cc1c2oc3c(C)ccc(C(=O)[*:1])c3nc-2c(C(=O)[*:2])c(N)c1=O; NMeV = CN[C@H](C(=O)O)C(C)C; Sar = CNCC(=O)O
Potency means the concentration at half of the fitted maximal effect.

In the assay the target is Cytochrome P450 1A2 (Homo sapiens) (UniProt P05177). The experiment in a line: Cytochrome P450 Family 1 Subfamily A Member 2 (CYP1A2) small molecule antagonists: luciferase reporter qHTS assay (AID 1671199). Further: nearly all actives have a fitted effect of over 50% in size. The settings on record: P450-Glo CYP1A2 enzyme, luciferin luminescence, 1 h; series mostly up to 53 µM. In short, it runs like this: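 Read-out is luminescence from luciferin detection reagent (20 min) proportional to CYP1A2 activity; compounds in DMSO preincubated 10 min with enzyme and proluciferin substrate, then NADPH regeneration solution, 1 h, room temperature.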
Chain of Cytochrome P450 1A2 (Homo sapiens) (P05177 whole entry, looked up): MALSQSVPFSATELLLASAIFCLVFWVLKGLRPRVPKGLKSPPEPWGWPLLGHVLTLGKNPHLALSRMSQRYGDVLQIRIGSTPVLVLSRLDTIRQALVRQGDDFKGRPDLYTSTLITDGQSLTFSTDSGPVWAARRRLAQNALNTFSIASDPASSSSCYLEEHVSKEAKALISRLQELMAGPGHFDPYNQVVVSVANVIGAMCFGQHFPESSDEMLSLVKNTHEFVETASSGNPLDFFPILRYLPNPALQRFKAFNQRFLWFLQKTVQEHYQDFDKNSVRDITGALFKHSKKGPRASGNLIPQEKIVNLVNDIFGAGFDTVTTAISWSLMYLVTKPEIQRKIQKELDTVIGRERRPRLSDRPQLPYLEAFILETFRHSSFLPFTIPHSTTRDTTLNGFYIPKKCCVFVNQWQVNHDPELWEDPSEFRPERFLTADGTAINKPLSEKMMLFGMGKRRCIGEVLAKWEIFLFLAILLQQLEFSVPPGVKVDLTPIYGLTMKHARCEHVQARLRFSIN
Background: Reporter assays use an easily measured gene product as a stand-in for the process of interest.
Take `CC(C)CCOC(=O)c1ccc(N(C)C)cc1`: the Potency was 2.88 µM (active).
For `COc1cc(C(=S)N2CCOCC2)ccc1O`, the Potency result is “inactive”.
Next, `CCCCCCCCCCCCCC[P+](CCCC)(CCCC)CCCC`: 70.6 µM (active) and 79.6 µM (active).
For the molecule `Oc1c(Cl)cc(Cl)cc1Sc1cc(Cl)cc(Cl)c1O`, the Potency was 72.2 µM (active) and inactive.
Next, `CC(=O)OCC1=C(C(=O)O)N2C(=O)[C@@H](NC(=O)Cc3cccs3)[C@H]2SC1`: “inactive”.
As for `CC(=O)CC(=O)Nc1ccc2[nH]c(=O)[nH]c2c1`, the Potency was 39.9 µM (active).
`COc1nc(C)nc(Cl)c1NC1=NCCN1`: the Potency result was “inactive”.
To `CCOc1ccc2c(c1)C(C)=CC(C)(C)N2` belongs 39.7 µM (active) and 31.7 µM (active); to `Oc1c(Cl)cc(Cl)c(Cl)c1Cc1c(O)c(Cl)cc(Cl)c1Cl`, “inactive”.
Next, `CCCCCCC(O)CCCCCCCCCCC(=O)O` (stereo unspecified): “inactive”; `CCC(C)(Oc1ccc(C2(c3ccc(OC(C)(CC)C(=O)O)cc3)CCCCC2)cc1)C(=O)O` (stereo unspecified): “inactive”; `CCCNC(C)C(=O)Nc1ccccc1C` (stereo unspecified): “inactive”.
Next, `CC(=O)N[C@@H](CS)C(=O)O`: “inactive”.
Take `O=C1NCC2(CCN(CCc3ccccc3)CC2)O1`: the Potency entry was “inactive”.
To `CC(C)(C)c1ccccc1` belongs 20 µM (active); to `CCCCOCCOC(=O)c1ccccc1C(=O)OCCOCCCC`, 19.6 µM (active) and 15.9 µM (active); to `Cc1cc(Cc2cc(C)cc(C(C)(C)C)c2O)c(O)c(C(C)(C)C)c1`, 25.3 µM (active).
Consider `Nc1ccc2cc3ccccc3cc2c1`, for which the Potency is 4.06 µM (active) and 2.24 µM (active).
In the case of `Cc1ccnc2c1NC(=O)c1cccnc1N2C1CC1`, the Potency was 33 µM (active) and inactive.
Next, `c1cc(C(c2ccc(OCC3CO3)cc2)C(c2ccc(OCC3CO3)cc2)c2ccc(OCC3CO3)cc2)ccc1OCC1CO1` (stereo unspecified): “inactive”.
Regarding `C=CC(=O)OCCCCCCOC(=O)C=C`, the Potency was 28.6 µM (active) and 31.7 µM (active).
Next, `O=C(Nc1ccccc1SSc1ccccc1NC(=O)c1ccccc1)c1ccccc1`: 8.01 µM (active) and 8.94 µM (active); `O=C(Cl)c1cccc(C(=O)Cl)c1`: “inactive”.
To `Cc1c2oc3c(C)ccc(C(=O)N[C@@H]4C(=O)N[C@H](C(C)C)C(=O)N5CCC[C@H]5C(=O)N(C)CC(=O)N(C)[C@@H](C(C)C)C(=O)O[C@@H]4C)c3nc-2c(C(=O)N[C@@H]2C(=O)N[C@H](C(C)C)C(=O)N3CCC[C@H]3C(=O)N(C)CC(=O)N(C)[C@@H](C(C)C)C(=O)O[C@@H]2C)c(N)c1=O` (I: T[dV]P[Sar][NMeV] / II: T[dV]P[Sar][NMeV]; ester I:1-I:C, II:1-II:C; linker I:N-II:N via Actinocin(9to1)) belongs “inactive”; to `BrC1CCC(Br)C(Br)CCC(Br)C(Br)CCC1Br` (stereo unspecified), “inactive”.
To `NCCO` belongs 9.47 µM (active); to `CCc1ccc(C(c2ccc(CC)cc2)C(Cl)Cl)cc1`, 40.6 µM (active); to `CCOc1ccccc1C(N)=O`, 31.8 µM (active) and 17.4 µM (active).
On to `CCc1cc(C(C)(C)C)c(O)c(C(C)(C)C)c1`, for which the Potency entry was “inactive”.
Next, `N[C@@H]1CONC1=O`: “inactive”; `CCCCCCCCCCCC[N+](C)(C)C`: “inactive”; `CC(=O)OCCOCCOCCOC(C)=O`: “inactive”.
On to `NCCCCCC(=O)O`, for which the Potency result is “inactive”.
Turning to `COC(=O)/C=C/c1ccccc1`, the Potency is 15.9 µM (active) and 28.3 µM (active).
Turning to `CC(C)(C)NCC(O)c1cc(O)cc(O)c1` (stereo unspecified), the Potency entry is “inactive”.
In the case of `C=C(C)C(=O)O`, the Potency entry is “inactive”.
